This passage reports growth results from PubChem BioAssay (NCI).

About 83,000 compounds went through this panel and 20% of them were active in at least one assay; those are over-represented in the sample as a whole.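 Plates (96-well) were seeded with cells, treated with compound at one concentration, and incubated for 48 hours before percent growth was determined.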 The source made the active and inactive calls. How the source made its calls: active means growth percent below 10; inactive means the rest.

In the experiment the test system is MDA-MB-468 breast. Briefly: NCI-60 one-dose screen, 48 h (100 = growth as untreated, 0 = no growth, -100 = all killed). To be noted: 10 µM unless noted.
Regarding `Cc1nn(-c2nc3ccccc3[nH]2)c2c1C(c1ccc(OCC(N)=O)cc1)CC(=O)N2` (stereo not given), the growth was 108% (inactive). For `Cc1ccc(C2=Nn3c(nnc3-c3ccccc3)SC2)cc1`, the growth is 25.1% (inactive). With `CC1(c2ccccc2Cl)NC(=O)NC1=O` (stereo not given), the growth was 96.7% (inactive).

For `CCC(C)(C)c1ccc(Nc2ccc(Nc3ccc(C(C)(C)CC)cc3)cc2)cc1`, the growth is 101% (inactive). Regarding `O=C1c2ccccc2C(=O)c2c(N=Nc3[nH]c(=S)[nH]c3O)cccc21`, the growth is -4.9% (active). The value for `COc1ccc(-c2nc3ccc(-c4nnc(SCC(=O)Nc5ccc(C(=O)/C=C/c6ccc(Cl)cc6)cc5)o4)cc3[nH]2)cc1` was 98.1% (inactive). Regarding `COc1cc([C@H](C)c2ccc3ccccc3c2)cc(OC)c1OC`, the growth is 47.3% (inactive).

For `N#C/C(=C\c1ccc[nH]1)c1cc2ccccc2[nH]1`, the growth was -3.15% (active). The value for `CC(C)(C)CC(C)(C)N(CSc1ccc(Cl)cc1)CSc1ccc(Cl)cc1` was 63.7% (inactive); that for `CN1CCN(Cc2ccc(NC(=O)c3cncc(C#Cc4cnc5ccc(NCCCO)nn45)c3)cc2C(F)(F)F)CC1` was -59.6% (active).

Regarding `COc1ccccc1CNCCCN1C(=O)c2ccc3c4c(ccc(c24)C1=O)C(=O)N(CCCNCCNCCCN)C3=O`, the growth is -56.2% (active).

`COc1ccc2c(c1)C=C1CSCC3=Cc4cc(OC)ccc4OC13O2`: the growth is 21.3% (inactive). As for `CN(C)CCNC(=O)n1cc(-c2ccncc2)c(-c2cc(O)cc(Cl)c2)n1`, the growth was 84.1% (inactive). For `CCOC(=O)N1CCc2c(sc3c2C(=O)N[C@H](c2ccc(OC)cc2)N3)C1`, the growth was 101% (inactive). In the case of `Cc1ncc(C(=O)Nc2ccc(CN3CCN(C)CC3)c(C(F)(F)F)c2)cc1C#Cc1cnc(N)c2ncccc12`, the growth is 63.1% (inactive). As for `Oc1cc(O)c2c(=S)cc(-c3ccc(Cl)cc3)oc2c1`, the growth is -6.34% (active).

Turning to `CCN1CCN(c2cc(C(=O)Nc3nc(-c4cc(OC)c(OC)c(OC)c4)cs3)cc(C(F)(F)F)c2)CC1`, the growth is 84.8% (inactive). As for `Cc1ccc(C(=O)Nc2ccc(CN3CCN(C)CC3)c(C(F)(F)F)c2)cc1C#Cc1cnc(N)c2ccc(C#N)cc12`, the growth was 34.9% (inactive).

For `C=CCNCCCN1C(=O)c2ccc3c4c(ccc(c24)C1=O)C(=O)N(CCCNCC=C)C3=O`, the growth is -88.5% (active). On to `O=c1cc(CP(=O)(O)O)c2cc(O)c(-c3ccccc3)cc2o1`, for which the growth is 99.1% (inactive). In the case of `Cc1cccc(N2CCN(C(=S)c3ccc4c(c3)OCO4)CC2)c1`, the growth is -37.6% (active). With `COc1ccc(/C=C2\COc3ccc(O)cc3C2=O)c(OC)c1OC`, the growth is 48.8% (inactive). On to `N[C@@H](Cc1ccccc1)[C@@H](O)C(=O)NCc1ccc(F)cc1`, for which the growth is 114% (inactive). `Cc1cc(=O)oc2cc(OCCn3c(C)nn(-c4ccc(Cl)cc4)c3=O)ccc12`: the growth was 16.1% (inactive). On to `Cc1ccc[n+](CC(=O)c2cccc3ccccc23)c1`, for which the growth is 80.2% (inactive). For the molecule `O=c1oc2ccc(Cl)cc2c(=O)n1-c1ccc(F)cc1F`, the growth is -4.5% (active). For `COc1ccc2cc(/C=C3\N=C(c4cc(OC)c(OC)c(OC)c4)OC3=O)c(OC)nc2c1`, the growth was 108% (inactive). In the case of `O=S(=O)(Oc1ccc(-c2ccc3sccc3c2)cc1)c1ccccc1`, the growth is 85.2% (inactive). As to `O=C(/C=C/c1ccc2c(c1)OCO2)c1c(O)c2ccccc2oc1=O`, the growth is 133% (inactive).

As to `CCCCOC(=O)c1cc(O)c(O)c(O)c1`, the growth is 96.5% (inactive). As for `COc1cc(/C=C2/C=C(c3ccc(C(C)(C)C)cc3)N(CCc3ccc(S(N)(=O)=O)cc3)C2=O)cc(OC)c1OC`, the figure is 55.6% (inactive); as for `O=C(CNc1c(Cl)cccc1Cl)Nc1ccc(-c2nc3ccccc3s2)cc1`, -7.4% (active). For `O=C(NCCNc1nccc(-c2c(-c3cccc(O)c3)nc3sccn23)n1)c1ccccc1`, the growth is 54.7% (inactive). `COc1ccc(/C=C/C(=O)NCCO)cc1`: the growth was 101% (inactive). With `CC1=C(C)C[C@]2(C(=O)O[C@H]3CCCC[C@@H]32)[S@](=O)C1`, the growth is 114% (inactive). Turning to `COc1ccc(-c2nc(N/N=C/c3c[nH]c4ccccc34)nc(N3CCOCC3)c2C#N)cc1`, the growth was 97.8% (inactive). Consider `O=[N+]([O-])c1cccc(/C=C/c2ccc3ccccc3n2)c1`, for which the growth was 71.2% (inactive).

With `Nc1nc(SCc2cccc([N+](=O)[O-])c2)c2[nH]cnc2n1`, the growth was 64.5% (inactive). With `Cc1ccc(S(=O)(=O)Nc2cccc(Cn3c(=O)[nH]c4ccc(Oc5ncccn5)cc4c3=O)c2)cc1`, the growth is 39.6% (inactive). Turning to `COc1ccc(C2=Nn3c(nnc3-c3ccc(Cl)cc3N)SC2)cc1`, the growth was 100% (inactive).
